The panel holds about 83,000 compounds, 20% with a hit somewhere; the sample as a whole holds those more often.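 A percent growth of 40 corresponds to 60% growth inhibition; 0 means no net growth; -100 means all cells died. Active threshold: below 10.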 Unmarked numbers belong to inactive results. The source made the active and inactive calls.
Test system: SW-620 colon
Test: NCI-60 one-dose screen, 48 h (100 = growth as untreated, 0 = no growth, -100 = all killed)
Details: 10 µM

| Structure (SMILES) | growth |
| --- | --- |
| C=CCN(CC=C)C(=O)[C@H](CC)[C@@H]1CC[C@@H](C)[C@@H]([C@H](C)[C@@H](O)[C@@H](C)C(=O)[C@H](CC)C2O[C@]3(C=C[C@@H](O)[C@]4(CC[C@@](C)([C@H]5CC[C@](O)(CC)[C@H](C)O5)O4)O3)[C@H](C)C[C@@H]2C)O1 (stereo not given in full) | 12.3% |
| O=C1CCn2c1c(O)c1ccccc1c2=O | 101% |
| COc1ccc(-c2cc(-c3ccccc3)nc(SCCCCCCC(=O)NO)n2)cc1 | 22.6% |
| Cc1ccc(NC(=S)NNC(=S)Nc2ccc(C)cc2)cc1 | 44.3% |
| c1cncc(-c2csc(-c3c[nH]c4ccccc34)n2)c1 | 102% |
| CN(C)CCOc1cccc(-c2nc3sccn3c2-c2ccnc(S(C)(=O)=O)n2)c1 | 91.7% |
| CC(C)(C)c1ccc(S(=O)(=O)N[C@H]2CC[C@H]3[C@@H]4CCc5cc(OS(=O)(=O)O)ccc5[C@H]4CC[C@]23C)cc1 | 56.6% |
| Nc1nccc(OCCO)n1 | 107% |
| CC(C)c1ccc(C(C)C(=O)N(CC2=C(C(C)c3ccccn3)c3ccccc3C2)C(C)C)cc1 (stereo not given) | 31.3% |
| Cc1c2cnccc2c(C)c2c1c1cc(O)ccc1n2C(C)C | 2.58% (active) |
| CCc1ccc(C2=NN(c3ccc(S(C)(=O)=O)cc3)C(=O)CC2)cc1 | 12.4% |
| COc1cc2c(cc1NC(=O)C(Cl)Cl)-c1ccc(NC(=O)C(Cl)Cl)cc1C2 | -11.6% (active) |
| COc1cc(/C=C2\CCCC3=C2NC(N)=NC3c2cc(OC)c(OC)c(OC)c2)cc(OC)c1OC (stereo not given) | -22.3% (active) |
| COc1ccc(-c2nn(-c3cccc(Cl)c3)cc2-c2cc(-c3ccccc3)[nH]c(=O)c2C#N)cc1 | 67.7% |
| CC(C)(C)OC(=O)N1CCc2c(sc3ncnc(N/N=C/c4ccccc4Br)c23)C1 | 55% |
| COc1ccc(-c2nn(-c3cccc(Cl)c3)cc2-c2nc(N)[nH]c(=O)c2C#N)cc1 | 83.2% |
| COc1ccc(-c2cc(-c3ccc(Cl)cc3)nc(SCCCC(=O)NO)n2)cc1 | 14.2% |
| COc1ccc(-c2nn(-c3cccc(Cl)c3)cc2-c2c(C#N)c(=O)n3[nH]c(-c4ccccc4)nc3c2C#N)cc1 | 108% |
| Cc1ccc(-n2c(C)nn3c(=O)c4c5c(sc4nc23)CN(C)CC5)cc1 | 104% |
| CCn1c(CSc2nc3ccccc3c(=O)n2CCc2ccccc2)n[nH]c1=S | 97.5% |

| Structure (SMILES) | growth |
| --- | --- |
| COc1cc2cc(Oc3ccc(NC(=O)Nc4ccc(Cl)c(Cl)c4)cc3)c(C)nc2cc1OC | 23.4% |
| CCOC(=O)c1sc2ncnc(Nc3ccc4c(cnn4C(=O)Nc4ccc(C)c(Cl)c4)c3)c2c1C | 102% |
| CN1CCc2c(sc3nc4n(-c5ccc(Cl)cc5)c(=O)[nH]n4c(=O)c23)C1 | 109% |
| COc1cc2c3c(n(C4CCN(C)CC4)c(=O)c2cc1OC)-c1cc2c(cc1C3=O)OCO2 | 56.2% |
| CCOC(=O)CSc1nc(-c2cc(OC)ccc2OC)cc(-c2ccc(OC)cc2)c1C#N | 92.1% |
| CC(C)N(CCOc1ccc(-c2nc3sccn3c2-c2ccnc(S(C)(=O)=O)n2)cc1)C(C)C | 78.2% |
| N#Cc1ccc(C(=O)CSc2nccc(Nc3ccc(C(=O)O)cc3)n2)cc1 | 104% |
| O=C(CNc1nnc(-c2cccnc2SCc2ccccc2)s1)Nc1nc(Cl)cc(Cl)n1 | 117% |
| COc1ccc(N(C)c2ncnc3occ(C)c23)cc1 | 33.9% |
| COC(=O)C1OC1c1cc([N+](=O)[O-])ccc1OC (stereo not given) | 107% |
| N#Cc1c(-c2ccc(Cl)cc2)cc(-c2cc(O)ccc2O)nc1N | 8.32% (active) |
| CN(C)CCN(Cc1ccccc1)c1ccc2ccccc2n1 | 91.8% |
| COC(=O)c1c[nH]c2cc(OC(C)C)c(OC(C)C)cc2c1=O | 105% |
| C=C/C(C)=C/C[C@]1(C)[C@H](C)[C@@H](OC(=O)CCC)[C@H](O)[C@@]23C(=C[C@H](OC)C[C@@H]12)[C@@H](OC(=O)CCC)O[C@H]3OC(C)=O | -61.1% (active) |
| O=C(Nc1cc([N+](=O)[O-])c2[nH]c(=O)c3ccccc3c2c1)C(F)(F)F | 64.5% |
| Nc1nc(Cl)nc2c1ncn2C1O[C@H](CO)[C@@H](O)[C@@H]1F (stereo not given in full) | 49.7% |
| C#CC(C)(O)[C@@H]1C[C@H](CC(=O)O)C1(C)C (stereo not given in full) | 109% |
| COc1ccc(-c2nn(-c3cccc(Cl)c3)cc2/C=C2\NC(=S)N(c3ccc(Cl)cc3)C2=O)cc1 | 40.8% |
| COc1ccc2c(c1)OC(N)=C(C#N)C2c1cc(OC)c(OC)c(OC)c1 (stereo not given) | 17.1% |
| IC(I)I | 102% |

Source: PubChem BioAssay (NCI)
